PubChem BioAssay (Tox21)
Inconclusive results are not listed. Calls of active or inactive are those of the source. Unless noted, calls come from the whole dose curve; as a rule, active = well fitted curve in the direction sought with a large enough effect in the repeat runs; inconclusive = weak or mixed curves; inactive = no such curve, though single readings can be large; an effect the other way counts as inactive or inconclusive.

Experiments:
[1] = qHTS assay to identify small molecule agonists of the vitamin D receptor (VDR) signaling pathway - cell viability counter screen (AID 743224); note: nearly all actives have a fitted effect of over 50% in size; note: potency is the fitted concentration of half-maximal effect
Procedure, shortened: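 VDR-bla cells were preincubated 4 h at 37C/5% CO2, then exposed to compounds for 16 h. After the 2 h room-temperature bla FRET read, CellTiter-Glo was added to the same wells and luminescence read after 30 min.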

[2] = qHTS assay to identify small molecule antagonists of the vitamin D receptor (VDR) signaling pathway - cell viability counter screen (AID 743225); note: nearly all actives have a fitted effect of over 50% in size
Procedure, shortened: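 Read-out: CellTiter-Glo luminescence measured 30 min after reagent addition at room temperature. Cells were VDR-bla HEK 293T exposed 16 h at 37C, 5% CO2, to compound with 3 nM final calcitriol agonist.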

[3] = qHTS assay to identify small molecule agonists of the NFkB signaling pathway - cell viability counter screen (AID 1159515; calls by dose curve; note: nearly all actives have a fitted effect of over 55% in size; note: potency is the fitted concentration of half-maximal effect)
Procedure, shortened: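 NFkB-bla ME-180 cells, 2,000/well, were plated overnight at 37 C, 5% CO2, then exposed to compounds in DMSO for 5 hr. After the bla FRET read, CellTiter-Glo was added to the same wells; luminescence was read after 30 min at room temperature.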

[4] = qHTS assay to identify small molecule agonists of the endoplasmic reticulum stress response signaling pathway (AID 1159516; active = well fitted activation curve with a large enough effect in the signal ratio in the repeat runs, not every such curve was filed as active; the % refers to the signal ratio)
Procedure, shortened: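 CellSensor ESRE-bla HeLa cells, carrying a beta-lactamase reporter driven by the ER stress response element, were plated overnight and exposed to compounds for 5 hr at 37 C. Reporter activity was read as FRET substrate fluorescence after 2 hr at room temperature.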

[5] = qHTS assay to identify small molecule agonists of the endoplasmic reticulum stress response signaling pathway - cell viability counter screen (AID 1159517; calls by dose curve; note: nearly all actives have a fitted effect of over 50% in size; note: potency is the fitted concentration of half-maximal effect)
Procedure, shortened: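 CellTiter-Glo was added to wells already read for beta-lactamase FRET, and luminescence was recorded 30 min later. Cells: ESRE-bla HeLa, 1,500 per well, compound exposure 5 hr at 37 C.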

[6] = qHTS assay to identify small molecule antagonists of the retinoid-related orphan receptor gamma (ROR-gamma) signaling pathway - cell viability counter screen (AID 1159520); note: nearly all actives have a fitted effect of over 50% in size
Procedure, shortened: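 Tet-on ROR gamma CHO cells (1,000/well) were plated 4 hr, given compounds in DMSO for 2 hr at 37 C, then induced with 1 uM final doxycycline for 16 hr. Viability was read as ATP by CellTiter-Glo luminescence after 30 min.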

[7] = qHTS assay to identify small molecule agonists of the AP-1 signaling pathway - cell viability counter screen (AID 1159525; calls by dose curve; note: nearly all actives have a fitted effect of over 55% in size)
Procedure, shortened: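 ME-180 AP-1-bla, 2500 cells/well, Opti-MEM + 0.5% dialyzed FBS; overnight 37 °C; cpd 15-pt titration, 5 h 37 °C; CellTiter-Glo 30 min RT; luminescence read; normalised to TOAB and DMSO controls.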

[8] = qHTS assay to identify small molecule agonists of the AP-1 signaling pathway (AID 1159526; calls by dose curve)
[9] = molecular target: Retinoic acid receptor RXR-alpha (Homo sapiens) (UniProt P19793); test: qHTS assay to identify small molecule agonists of the RXR signaling pathway (AID 1159527; calls by dose curve; note: nearly all actives have a fitted effect of over 35% in size)
Chain of Retinoic acid receptor RXR-alpha (Homo sapiens) (P19793 whole entry, looked up): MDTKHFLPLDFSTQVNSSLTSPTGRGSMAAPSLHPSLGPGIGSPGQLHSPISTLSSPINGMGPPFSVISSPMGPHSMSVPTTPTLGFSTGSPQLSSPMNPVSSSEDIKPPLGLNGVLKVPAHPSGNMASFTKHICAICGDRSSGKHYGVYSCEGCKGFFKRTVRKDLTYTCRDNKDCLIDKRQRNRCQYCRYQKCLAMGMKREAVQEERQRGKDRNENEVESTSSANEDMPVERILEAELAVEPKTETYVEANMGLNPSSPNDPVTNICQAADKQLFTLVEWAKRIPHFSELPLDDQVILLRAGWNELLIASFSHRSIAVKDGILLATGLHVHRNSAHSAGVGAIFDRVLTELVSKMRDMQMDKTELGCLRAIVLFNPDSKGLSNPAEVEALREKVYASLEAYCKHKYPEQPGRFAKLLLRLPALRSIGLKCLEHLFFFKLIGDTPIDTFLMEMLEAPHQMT
Procedure, shortened: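 Read-out: beta-lactamase FRET ratio (405 nm excitation, 460 and 530 nm emission) after 2 hr substrate loading at room temperature. Cells were RXR-alpha-UAS-bla HEK 293T treated with compounds for 16 hr in 2% charcoal-stripped FBS medium.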

[10] = qHTS assay to identify small molecule agonists of the RXR signaling pathway - cell viability counter screen (AID 1159529); note: nearly all actives have a fitted effect of over 50% in size; note: potency is the fitted concentration of half-maximal effect
Procedure, shortened: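 HEK 293T RXRa-bla cells, 2% CS-FBS; 5 h settle; cpd 16 h 37 C, 5% CO2; CellTiter-Glo 30 min RT, luminescence. Tetraoctyl ammonium bromide as positive control.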

[11] = qHTS assay to identify small molecule antagonists of the retinoid acid receptor (RAR) signaling pathway - cell viability counter screen (AID 1159551); note: nearly all actives have a fitted effect of over 35% in size
Procedure, shortened: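 C3RL4 cells were seeded overnight at 37 C, then treated with compounds plus 1 uM (final) retinol for 6 h at 37 C. Viability was read as ATP by CellTiter-Glo luminescence after 30 min at room temperature.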

[12] = qHTS assay to identify small molecule antagonists of the retinoic acid receptor (RAR) signaling pathway (AID 1159552; note: nearly all actives have a fitted effect of over 50% in size)
Procedure, shortened: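 Cells of the C3RL4 line were seeded, incubated overnight, then dosed with compounds in DMSO followed immediately by retinol (1 uM final). Six hours later luciferase detection reagent went in; signal was measured after 30 min at RT.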

[13] = qHTS assay to identify small molecule agonists of the retinoic acid receptor (RAR) signaling pathway (AID 1159553)
Procedure, shortened: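 C3RL4 cells carrying a RARE luciferase reporter were plated overnight at 37 C, then exposed to compounds in DMSO for 6 hr at 37 C and 5% CO2. Luminescence was read 30 min after luciferase reagent addition at room temperature.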

[14] = molecular target: Nuclear receptor ROR-gamma (Homo sapiens) (UniProt P51449); test: qHTS assay to identify small molecule antagonists of the retinoid-related orphan receptor gamma (ROR-gamma) signaling pathway (AID 1159521; note: nearly all actives have a fitted effect of over 50% in size; note: potency is the fitted concentration of half-maximal effect)
Procedure, shortened: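 CHO Tet-on RORγ, RORE-luc reporter. Cpd 2 h pre-incubation, then dox hyclate 1 uM final, 16 h, 37 C/5% CO2. ONE-Glo luminescence; decrease = antagonist.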

Measured: Potency

CN(C)CCN(Cc1ccsc1)c1ccccn1
not listed: [14]
inactive: all other assays above

CCCCCCCCCCCC(=O)OC[C@@H](O)[C@H]1OC[C@H](OCCO)[C@H]1OCCO
not listed: [1] | [2] | [14]
inactive: all other assays above

CCCCC(CC)CN1C(=O)C2C3C=CC(C3)C2C1=O (stereo not drawn)
inactive: [3] | [4] | [5] | [6] | [14] | [10] | [11]

Cc1oc2c(NC(=O)c3c(Cl)cccc3Cl)cccc2c1C(C)(C)O
active: [14] 27.3 µM
not listed: [1] | [2] | [7] | [9] | [10]
inactive: all other assays above

C[Si](C)(CCCN)O[Si](C)(C)CCCN
not listed: [7]
inactive: all other assays above

CCCCC
not listed: [2] | [7]
inactive: all other assays above

O=C(OCCCCCCOC(=O)c1ccccc1)c1ccccc1
active: [1] 43.6 µM
not listed: [8] | [9] | [10] | [11] | [13]
inactive: all other assays above

CC(C)(C)Cl
not listed: [14]
inactive: all other assays above

CCCCCCOC(=O)NC(=N)c1ccc(NCc2nc3cc(C(=O)N(CCC(=O)OCC)c4ccccn4)ccc3n2C)cc1
active: [1] 29.8 µM | [3] 19 µM | [5] 21.3 µM | [14] 11.9 µM | [10] 10.7 µM
inactive: [4] | [6] | [11] | [12] | [13]

CN(C)CCOC(c1ccccc1)c1ccc(Br)cc1 (stereo not drawn)
inactive: [2] | [3] | [4] | [5] | [6] | [14] | [7] | [11]

CCC(CC)Nc1ccc(C)c(C)c1
inactive: [2] | [3] | [4] | [5] | [6] | [14] | [7] | [11]
